Experimental findings from ChEMBL document CHEMBL3988442, “University of Dundee, Small-Polar-MMV Screening Library” (2021) are described below.

For some of these results: Potency and affinity values are given separately.

Set-up in all cases: scale not given: direction of the effect not stated beside the values
In test [1] the target is Protein translocase subunit SecA (Escherichia coli (strain K12)) (UniProt P10408). In words: Assay to Identify E. coli SecA ATPase Inhibitors. It counts as functional. To be noted: 30 µM.
Protein translocase subunit SecA (Escherichia coli (strain K12)), sequence (P10408 whole entry): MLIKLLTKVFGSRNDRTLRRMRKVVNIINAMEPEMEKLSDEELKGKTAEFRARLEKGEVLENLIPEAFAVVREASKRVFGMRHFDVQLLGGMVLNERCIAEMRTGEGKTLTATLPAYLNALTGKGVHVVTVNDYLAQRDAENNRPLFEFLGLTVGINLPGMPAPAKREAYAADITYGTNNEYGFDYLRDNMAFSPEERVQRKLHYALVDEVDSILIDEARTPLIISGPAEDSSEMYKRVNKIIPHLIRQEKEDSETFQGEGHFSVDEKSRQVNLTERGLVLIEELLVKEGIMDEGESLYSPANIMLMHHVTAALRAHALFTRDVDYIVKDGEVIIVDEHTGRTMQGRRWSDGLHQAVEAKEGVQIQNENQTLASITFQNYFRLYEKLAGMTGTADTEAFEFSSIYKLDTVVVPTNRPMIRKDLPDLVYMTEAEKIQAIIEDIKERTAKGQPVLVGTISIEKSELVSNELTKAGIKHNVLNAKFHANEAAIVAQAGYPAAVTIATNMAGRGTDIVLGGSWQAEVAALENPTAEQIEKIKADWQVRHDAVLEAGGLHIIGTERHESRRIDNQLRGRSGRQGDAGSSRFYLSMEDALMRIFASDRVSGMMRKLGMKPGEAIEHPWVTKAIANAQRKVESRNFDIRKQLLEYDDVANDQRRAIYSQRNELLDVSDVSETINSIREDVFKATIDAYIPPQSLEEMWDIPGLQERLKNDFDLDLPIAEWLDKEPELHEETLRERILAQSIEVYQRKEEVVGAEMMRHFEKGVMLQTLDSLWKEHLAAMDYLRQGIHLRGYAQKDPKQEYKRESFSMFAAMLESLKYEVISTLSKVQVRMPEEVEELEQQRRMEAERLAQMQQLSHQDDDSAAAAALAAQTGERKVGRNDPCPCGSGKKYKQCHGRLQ
For test [2], the target named is T1, Ubiquitin-activating enzyme e1, putative (Leishmania donovani (strain BPK282A1)) (UniProt E9BSI1).
T1 sequence (whole entry): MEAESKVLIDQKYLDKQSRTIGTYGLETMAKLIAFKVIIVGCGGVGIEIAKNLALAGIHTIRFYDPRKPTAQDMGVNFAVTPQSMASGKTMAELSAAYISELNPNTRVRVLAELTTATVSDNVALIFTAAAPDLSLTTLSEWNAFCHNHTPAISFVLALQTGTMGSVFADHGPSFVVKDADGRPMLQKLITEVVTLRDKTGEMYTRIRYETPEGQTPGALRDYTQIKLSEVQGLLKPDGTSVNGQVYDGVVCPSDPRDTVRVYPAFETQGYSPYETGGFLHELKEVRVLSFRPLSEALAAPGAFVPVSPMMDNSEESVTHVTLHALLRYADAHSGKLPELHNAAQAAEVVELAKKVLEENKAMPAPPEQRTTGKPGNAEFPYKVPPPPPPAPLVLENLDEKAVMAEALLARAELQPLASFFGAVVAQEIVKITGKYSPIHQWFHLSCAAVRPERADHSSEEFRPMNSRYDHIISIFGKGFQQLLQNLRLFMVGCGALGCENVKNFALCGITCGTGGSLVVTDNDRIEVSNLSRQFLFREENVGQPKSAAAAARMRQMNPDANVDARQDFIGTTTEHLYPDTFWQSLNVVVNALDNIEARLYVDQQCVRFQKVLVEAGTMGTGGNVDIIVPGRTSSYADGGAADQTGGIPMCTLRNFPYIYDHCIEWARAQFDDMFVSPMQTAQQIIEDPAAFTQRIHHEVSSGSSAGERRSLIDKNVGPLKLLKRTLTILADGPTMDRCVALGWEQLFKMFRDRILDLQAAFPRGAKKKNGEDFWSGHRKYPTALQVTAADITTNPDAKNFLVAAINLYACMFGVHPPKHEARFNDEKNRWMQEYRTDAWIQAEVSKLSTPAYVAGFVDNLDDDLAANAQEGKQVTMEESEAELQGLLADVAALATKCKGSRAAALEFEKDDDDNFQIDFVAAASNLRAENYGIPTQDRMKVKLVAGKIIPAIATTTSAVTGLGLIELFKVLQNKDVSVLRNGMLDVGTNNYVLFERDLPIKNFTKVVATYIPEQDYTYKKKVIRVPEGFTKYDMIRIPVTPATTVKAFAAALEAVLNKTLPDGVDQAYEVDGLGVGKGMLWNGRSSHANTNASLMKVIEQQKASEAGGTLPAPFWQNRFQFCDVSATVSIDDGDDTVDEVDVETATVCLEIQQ
In words: Leishmania donovani Ubiquitin Activating Enzyme (LdE1). It counts as functional. To be noted: 30 µM.

The target in test [3] is AMP-activated protein kinase, AMPK (Homo sapiens) (UniProt P54646+O43741+P54619+Q9UGJ0+Q9Y478+Q13131+Q9UGI9). The test is described as follows: AMP-dependent Kinase enzyme assay. An in vitro enzyme assay that detects ADP turnover that is directly proportional to AMPK activity. This uses naive AMPK that is activated during the assay with MK-8722. The conditions noted are these: 30 µM. It counts as functional.

The target of test [4] is Sialic acid-binding Ig-like lectin 9 (Homo sapiens) (UniProt Q9Y336). In words: Hs-Siglec9 ALPHAscreen SOP 20170721. The conditions noted are these: 10 µM.
Sialic acid-binding Ig-like lectin 9 (Homo sapiens), sequence (Q9Y336 whole entry): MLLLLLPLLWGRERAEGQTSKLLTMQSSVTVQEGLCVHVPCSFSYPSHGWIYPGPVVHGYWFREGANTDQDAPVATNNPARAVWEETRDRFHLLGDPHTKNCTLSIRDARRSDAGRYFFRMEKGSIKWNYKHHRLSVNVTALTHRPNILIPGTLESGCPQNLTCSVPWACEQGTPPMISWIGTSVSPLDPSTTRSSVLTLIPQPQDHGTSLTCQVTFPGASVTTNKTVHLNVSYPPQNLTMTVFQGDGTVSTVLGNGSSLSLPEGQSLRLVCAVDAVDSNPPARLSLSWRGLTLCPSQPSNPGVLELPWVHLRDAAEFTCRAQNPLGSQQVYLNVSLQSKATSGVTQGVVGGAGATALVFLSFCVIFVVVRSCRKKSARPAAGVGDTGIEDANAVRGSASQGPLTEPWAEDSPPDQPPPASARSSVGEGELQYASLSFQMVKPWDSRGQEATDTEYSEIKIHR
In the next test the test system is Trypanosoma cruzi. In words: Trypanosoma cruzi phosphomannomutase and mannose-1-phosphate guanylyltransferase assay. It counts as functional. To be noted: 10 µM.
Test [5] addresses T2, Arginase-2, mitochondrial (Homo sapiens) (UniProt P78540).
T2 sequence (whole entry): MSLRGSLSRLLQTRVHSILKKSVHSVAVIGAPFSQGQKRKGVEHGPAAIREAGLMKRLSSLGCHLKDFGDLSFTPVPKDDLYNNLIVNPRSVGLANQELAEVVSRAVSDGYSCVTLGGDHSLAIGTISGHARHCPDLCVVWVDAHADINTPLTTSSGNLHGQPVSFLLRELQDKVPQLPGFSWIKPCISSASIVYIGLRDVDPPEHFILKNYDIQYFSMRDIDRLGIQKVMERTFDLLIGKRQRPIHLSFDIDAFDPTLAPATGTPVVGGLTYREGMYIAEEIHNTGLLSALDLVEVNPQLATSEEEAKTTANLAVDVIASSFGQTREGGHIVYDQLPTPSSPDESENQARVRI
The test is described as follows: in vitro enzyme assay to detect the production of urea directly proportional to the activity of Arginase II. Also: in the data most compounds retested in dose-response had high values. It counts as functional. The conditions noted are these: 33.3 µM.

The target in test [6] is T3, Proteasome subunit beta (Trypanosoma cruzi) (UniProt O96673).
T3 sequence (whole entry): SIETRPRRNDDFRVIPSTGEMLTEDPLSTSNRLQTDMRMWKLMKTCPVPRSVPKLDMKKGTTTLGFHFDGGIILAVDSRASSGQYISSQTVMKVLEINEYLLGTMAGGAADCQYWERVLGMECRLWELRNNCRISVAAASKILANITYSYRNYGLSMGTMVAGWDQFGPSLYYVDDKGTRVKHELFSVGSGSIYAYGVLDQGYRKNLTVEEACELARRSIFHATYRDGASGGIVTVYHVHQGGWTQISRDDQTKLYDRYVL
The test is described as follows: Trypanosoma cruzi proteasome chymotrypsin-like activity (TcProtChymo) assay. Also: in the data most compounds retested in dose-response had high values. The format is functional. To be noted: 9.37 µM.

For a further test, the species on record is Homo sapiens. In words: To identify inhibition of the IFN signalling (Jak-Stat) pathway via expression of an eGFP reporter gene under the control of an IFN-stimulated response element (ISRE) containing MxA promoter. The format is functional. The conditions noted are these: 30 µM. (In general: In a reporter assay the amount or activity of a reporter protein is the signal.)

Test [7] concerns the target T4, Tyrosyl-tRNA synthetase, putative (Trypanosoma cruzi (strain CL Brener)) (UniProt Q4DSP6).
T4 sequence (whole entry): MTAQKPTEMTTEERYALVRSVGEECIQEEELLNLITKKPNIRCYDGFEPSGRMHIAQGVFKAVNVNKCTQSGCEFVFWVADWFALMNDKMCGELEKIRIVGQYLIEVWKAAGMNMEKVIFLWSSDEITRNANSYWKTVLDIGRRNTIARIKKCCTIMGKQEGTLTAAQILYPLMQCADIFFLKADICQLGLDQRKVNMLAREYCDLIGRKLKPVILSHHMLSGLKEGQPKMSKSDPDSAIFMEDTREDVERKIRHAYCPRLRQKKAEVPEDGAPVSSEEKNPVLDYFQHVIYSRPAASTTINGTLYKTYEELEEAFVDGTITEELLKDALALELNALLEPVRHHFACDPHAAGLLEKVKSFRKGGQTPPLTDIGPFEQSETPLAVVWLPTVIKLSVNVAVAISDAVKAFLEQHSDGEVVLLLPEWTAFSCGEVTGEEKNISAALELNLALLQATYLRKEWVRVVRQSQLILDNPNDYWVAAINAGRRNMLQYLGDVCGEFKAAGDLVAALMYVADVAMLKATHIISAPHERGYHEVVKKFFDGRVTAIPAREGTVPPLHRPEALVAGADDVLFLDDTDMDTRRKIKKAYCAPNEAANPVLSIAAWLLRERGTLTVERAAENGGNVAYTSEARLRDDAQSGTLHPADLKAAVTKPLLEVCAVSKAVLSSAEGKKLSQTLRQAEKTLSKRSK
In words: Trypanosoma cruzi tyrosyl tRNA synthetase (TcYRS) _High Tyrosine SOP. Also: in the data most compounds retested in dose-response had high values. The format is functional. To be noted: 30 µM.

Test [8] deals with T4, Tyrosyl-tRNA synthetase, putative (Trypanosoma cruzi (strain CL Brener)). In words: Trypanosoma cruzi tyrosyl tRNA synthetase (TcYRS) SOP. The format is functional. To be noted: 30 µM.
The target in test [9] is Chromo domain-containing protein 1 (Saccharomyces cerevisiae (strain ATCC 204508 / S288c) (Baker's yeast)) (UniProt P32657). The test is described as follows: ScCHD-1 Enzyme Inhibition Assay. Also: in the data most compounds retested in dose-response had high values. It counts as functional. The conditions noted are these: 30 µM.
Chromo domain-containing protein 1 (Saccharomyces cerevisiae (strain ATCC 204508 / S288c) (Baker's yeast)), sequence (P32657 whole entry, the tested form may be a part): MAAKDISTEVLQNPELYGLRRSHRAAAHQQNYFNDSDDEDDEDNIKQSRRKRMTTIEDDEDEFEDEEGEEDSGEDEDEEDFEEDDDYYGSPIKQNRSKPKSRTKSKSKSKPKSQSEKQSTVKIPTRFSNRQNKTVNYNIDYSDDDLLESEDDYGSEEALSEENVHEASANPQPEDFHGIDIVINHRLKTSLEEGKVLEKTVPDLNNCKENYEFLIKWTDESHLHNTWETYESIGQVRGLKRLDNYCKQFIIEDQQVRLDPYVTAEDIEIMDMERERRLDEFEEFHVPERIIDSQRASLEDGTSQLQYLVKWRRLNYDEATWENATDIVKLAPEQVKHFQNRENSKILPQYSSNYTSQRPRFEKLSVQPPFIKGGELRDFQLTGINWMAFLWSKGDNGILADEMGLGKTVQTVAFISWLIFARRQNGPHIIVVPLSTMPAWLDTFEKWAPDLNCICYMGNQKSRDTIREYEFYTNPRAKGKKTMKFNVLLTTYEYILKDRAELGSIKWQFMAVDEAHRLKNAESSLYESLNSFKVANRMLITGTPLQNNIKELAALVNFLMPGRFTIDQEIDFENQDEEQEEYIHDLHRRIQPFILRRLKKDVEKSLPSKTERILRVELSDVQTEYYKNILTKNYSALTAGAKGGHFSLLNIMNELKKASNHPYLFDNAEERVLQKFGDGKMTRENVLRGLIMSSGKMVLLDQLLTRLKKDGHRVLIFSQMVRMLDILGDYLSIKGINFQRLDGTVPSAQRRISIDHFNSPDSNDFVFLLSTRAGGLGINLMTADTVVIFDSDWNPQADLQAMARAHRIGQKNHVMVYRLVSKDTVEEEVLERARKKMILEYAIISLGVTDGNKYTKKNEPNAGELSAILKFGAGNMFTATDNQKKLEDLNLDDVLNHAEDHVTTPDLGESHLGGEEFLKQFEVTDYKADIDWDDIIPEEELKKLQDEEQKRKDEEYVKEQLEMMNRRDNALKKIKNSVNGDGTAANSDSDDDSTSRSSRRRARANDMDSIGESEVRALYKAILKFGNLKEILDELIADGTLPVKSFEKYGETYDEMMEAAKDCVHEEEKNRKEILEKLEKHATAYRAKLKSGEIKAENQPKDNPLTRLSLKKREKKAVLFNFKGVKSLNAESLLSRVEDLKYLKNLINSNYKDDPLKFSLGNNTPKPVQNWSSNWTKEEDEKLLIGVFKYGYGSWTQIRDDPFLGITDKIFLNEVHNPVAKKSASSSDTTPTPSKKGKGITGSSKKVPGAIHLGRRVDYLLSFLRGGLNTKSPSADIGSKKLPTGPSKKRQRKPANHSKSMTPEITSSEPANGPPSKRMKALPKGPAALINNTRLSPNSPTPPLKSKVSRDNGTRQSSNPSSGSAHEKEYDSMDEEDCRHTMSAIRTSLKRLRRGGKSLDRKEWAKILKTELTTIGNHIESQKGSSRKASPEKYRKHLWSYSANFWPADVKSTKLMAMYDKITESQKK

Take `O=C(COCc1nc(-c2ccncc2)no1)NC1CCCCC1`: the Percent Effect in test [1] was -6.1%; in test [2], 7.79%; in test [3] it was 1.21%; in [4] it was 9.68%; with Trypanosoma cruzi it was 2.46%; in test [5], 0%. Moreover, the Percent Effect in test [6] was 7.65%; in the test filed under Homo sapiens, 5.36%; in [7] it was 7.53%; in test [8], 13.6%; in test [9], -2.34%.
As for `Cc1nnc2n1CCN(Cc1csc(Cc3ccccc3)n1)C2`, the Percent Effect in [1] was -5.45%; in test [2], 5.41%; in test [3] it was -7.1%; in test [4], 3.42%; with Trypanosoma cruzi, 3.25%; in [5] it was 4.62%. The Percent Effect in [6] is 3.41%; in the test listed under Homo sapiens it was 8.73%; in [7], 8.91%; in [8] it was 15.8%; in test [9] it was -1.48%.
Consider `Cc1nc(C2CCCN2C(=O)c2ccccc2)ncc1C(N)=O` (stereo unspecified), for which the Percent Effect is -3.32% in test [1]; 10.7% in test [2]; 3.14% in test [3]; 7.6% in test [4]; 1.97% with Trypanosoma cruzi; -3.96% in [5]. The Percent Effect was 3.79% in [6]; 22.3% in the test filed under Homo sapiens; 5.32% in test [7]; 14.1% in test [8]; -6.6% in [9].
As for `CC(O)CN1CCN(C(=O)c2cc3ccccc3[nH]c2=O)CC1` (stereo unspecified), the Percent Effect in [1] is -2.78%; in test [2] it was 2.63%; in test [3] it was -2.27%; in test [4] it was 10.3%; in the test with Trypanosoma cruzi, -3.8%; in test [5], -4.73%. Besides, the Percent Effect in test [6] was 13.1%; in the test listed under Homo sapiens, -25.9%; in test [7], 1.06%; in test [8] it was -5.2%; in [9], -3.52%.
For `CCS(=O)(=O)N(C)c1ccc(C(=O)N2CCCC(C)C2)cc1` (stereo unspecified), the Percent Effect was -2.45% in test [1]; 4.17% in test [2]; -4.69% in test [3]; 15.7% in test [4]; 3.4% with Trypanosoma cruzi; 0.883% in test [5]. For the same compound, the Percent Effect was 0.351% in [6]; 4.06% in the test listed under Homo sapiens; -1.05% in test [7]; 5.13% in test [8]; -1.93% in [9].
As for `NCCn1nc(C2CCN(Cc3ccc(Cl)c(Cl)c3)C2)c2nccnc21` (stereo unspecified), the Percent Effect is -3.22% in test [1]; -14.9% in test [2]; 7.43% in test [3]; 0.383% in test [4]; 2.37% in the test with Trypanosoma cruzi; -4.41% in test [5]. Besides, the Percent Effect was 8.74% in test [6]; 7.68% in the test filed under Homo sapiens; 1.07% in test [7]; -1.3% in test [8]; -23.3% in test [9].
For the compound `CC(NC(=O)N(C)Cc1ccsc1)c1ccc2c(c1)OCO2` (stereo unspecified), the Percent Effect was -2.79% in [1]; 10.5% in [2]; 5% in test [3]; 4.83% in test [4]; 9.59% in the test with Trypanosoma cruzi; -4.21% in test [5]. The Percent Effect in [6] was 11%; in the test filed under Homo sapiens, 1.31%; in test [7], 4.41%; in test [8] it was 19.5%; in test [9], -8.55%.
With `CC(C)N(C)S(=O)(=O)N(C)Cc1ccc2c(c1)OCO2`, the Percent Effect is -6.28% in [1]; 15.6% in test [2]; -11.7% in test [3]; 5.6% in [4]; 10.5% in the test on Trypanosoma cruzi; 2.49% in [5]. The Percent Effect was 12.7% in test [6]; 13.3% in the test listed under Homo sapiens; 5.83% in test [7]; 21.9% in [8]; -8.74% in [9].
As to `Cc1cnn(CCNCC(O)COc2c(C)ccc(C)c2C)c1` (stereo unspecified), the Percent Effect in [1] was -5.33%; in [2], 20.2%; in [3], -11.8%; in test [4], 20.1%; in the test on Trypanosoma cruzi it was 6.7%; in test [5] it was -4.56%. Further, the Percent Effect is 8.27% in test [6]; -1.01% in the test filed under Homo sapiens; 7.39% in test [7]; 21.5% in test [8]; -4.18% in test [9].
As for `CCn1nc(C)c(CNC(=O)c2cn(CCC3CCCCN3)nn2)c1C` (stereo unspecified), the Percent Effect was -5.31% in test [1]; 2.67% in test [2]; 0.29% in test [3]; 4.73% in test [4]; 1.27% with Trypanosoma cruzi; 5.21% in test [5]. The Percent Effect was 9.77% in test [6]; -25.2% in the test filed under Homo sapiens; 7.1% in [7]; 16.1% in [8]; -5.55% in test [9].
In the case of `CCc1nnc2n1CCN(CCS(=O)(=O)c1ccccc1)C2`, the Percent Effect in test [1] is -7.25%; in test [2] it was 13%; in test [3], 6.16%; in test [4], 15.6%; with Trypanosoma cruzi it was -3.37%; in test [5] it was 1.07%. Also, the Percent Effect is -2.87% in test [6]; 4.97% in the test listed under Homo sapiens; 0.971% in [7]; 7.32% in test [8]; -3.89% in test [9].
